Measurements: PubChem BioAssay (NCATS)
Records with an inconclusive call do not appear. A call without a number means that no potency is given here. Calls of active or inactive are those of the source. Calls follow the shape of the dose curve; as a rule, active = well fitted inhibition curve with a large enough effect; inconclusive = small, poorly fitted or top-dose-only effect; inactive = flat fitted curve, though single readings scatter.

Assays:
Test in all cases: qHTS profiling for inhibitors of Plasmodium falciparum proliferation (AID 504749); also: nearly all actives have a fitted effect of over 60% in size
Settings in all cases: P. falciparum in erythrocytes, SYBR Green DNA, 72 h; series mostly up to 28.7 µM
CP192 = test system: CP192
Procedure, shortened: (§1)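 In a 72 h erythrocytic culture (37 C, humidified, 5% CO2) at 2.5% hematocrit and 0.3% starting parasitemia, compounds were tested; SYBR Green I in detergent lysis buffer stained parasite DNA overnight.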

CP194 = test system: CP194
Procedure, shortened: as §1

CP201 = test system: CP201
Procedure, shortened: as §1

CP203 = test system: CP203
Procedure, shortened: as §1

CP211 = test system: CP211
Procedure, shortened: as §1

CP215 = test system: CP215
Procedure, shortened: as §1

CP217 = test system: CP217
Procedure, shortened: as §1

CP237 = test system: CP237
Procedure, shortened: as §1

CP238 = test system: CP238
Procedure, shortened: as §1

CP247 = test system: CP247
Procedure, shortened: as §1
Potency is read from the fitted curve at half-maximal effect.

Compound	Potency (CP192)	Potency (CP194)	Potency (CP201)	Potency (CP203)	Potency (CP211)	Potency (CP215)	Potency (CP217)	Potency (CP237)	Potency (CP238)	Potency (CP247)
CC[C@H]1CN2CCc3cc(OC)c(OC)cc3[C@H]2C[C@@H]1C[C@@H]1NCCc2cc(OC)c(OC)cc21	0.536 µM (active)	0.601 µM (active)	0.675 µM (active)	0.379 µM (active)	0.675 µM (active)	0.536 µM (active)	0.708 µM (active)	0.126 µM (active)	0.316 µM (active)	0.398 µM (active)
Nc1ccn([C@@H]2O[C@H](CO)[C@H](O)C2(F)F)c(=O)n1	6.01 µM (active)	6.75 µM (active)	2.13 µM (active)	2.69 µM (active)	2.39 µM (active)	6.01 µM (active)	4.47 µM (active)	3.55 µM (active)	3.98 µM (active)	1.41 µM (active)
Nc1ccc(S(=O)(=O)Nc2ncccn2)cc1	inactive	inactive	inactive	inactive	inactive		inactive	inactive	inactive	inactive
CCC1=C[C@@H]2CN(C1)Cc1c([nH]c3ccccc13)[C@@](C(=O)OC)(c1cc3c(cc1OC)N(C)[C@@H]1[C@@](O)(C(=O)OC)[C@H](OC(C)=O)[C@]4(CC)C=CCN5CC[C@]31[C@@H]54)C2	4.26 µM (active)	3.38 µM (active)	4.78 µM (active)	3.01 µM (active)	3.38 µM (active)	2.13 µM (active)	2.51 µM (active)	3.98 µM (active)	2.82 µM (active)	3.55 µM (active)
O=C(O)CO.[NH2-].[NH2-].[Pt+2]	inactive	inactive	inactive	inactive	inactive	inactive	inactive	inactive	inactive	inactive
Nc1ccn([C@@H]2CS[C@H](CO)O2)c(=O)n1	inactive	inactive	inactive	inactive	inactive	inactive	inactive	inactive	inactive	inactive
O=c1[nH]c(=O)n(C2CCCO2)cc1F (stereo not drawn)	inactive	inactive	inactive	inactive	inactive		inactive	inactive	inactive	inactive
COC(=O)C[C@](O)(CCCC(C)(C)O)C(=O)O[C@@H]1C(OC)=C[C@]23CCCN2CCc2cc4c(cc2[C@H]13)OCO4	0.0269 µM (active)	0.0379 µM (active)	0.0426 µM (active)	0.0338 µM (active)	0.0301 µM (active)	0.0338 µM (active)	0.0316 µM (active)	0.0158 µM (active)	0.0282 µM (active)	0.0178 µM (active)
CC=CC1=C(C(=O)O)N2C(=O)[C@H](NC(=O)[C@H](N)c3ccc(O)cc3)[C@@H]2SC1	inactive	inactive	inactive	inactive	inactive	inactive	inactive	inactive	inactive	inactive
CC1(C)O[C@@H]2C[C@@H]3[C@H]4C[C@@H](F)C5=CC(=O)C=C[C@]5(C)[C@@]4(F)[C@@H](O)C[C@]3(C)[C@]2(C(=O)CO)O1		15.1 µM (active)					inactive	inactive	inactive	inactive
C[C@H]1C[C@@H]2[C@@H]([C@@H](O)C[C@@]3(C)[C@H]2CC[C@]3(O)C(=O)CO)[C@@]2(C)C=CC(=O)C=C12	inactive	inactive	inactive	inactive	inactive	inactive	inactive	inactive	inactive	inactive
CN1c2cc(O)c(N=NC(N)=O)cc2CC1S(=O)(=O)O (stereo not drawn)	inactive	inactive	inactive	inactive	inactive	inactive	inactive	inactive	inactive	inactive
COc1cc(C(=O)NS(=O)(=O)c2ccccc2C)ccc1Cc1cn(C)c2ccc(NC(=O)OC3CCCC3)cc12	inactive		inactive					inactive	inactive	
CC(C)(C)NC(=O)[C@H]1CN(Cc2cccnc2)CCN1C[C@@H](O)C[C@@H](Cc1ccccc1)C(=O)N[C@H]1c2ccccc2C[C@H]1O	10.7 µM (active)	15.1 µM (active)	16.9 µM (active)			15.1 µM (active)	11.2 µM (active)	8.91 µM (active)		11.2 µM (active)
COC(=O)C1=C(C)NC(C)=C(C(=O)OCCN2CCN(C(c3ccccc3)c3ccccc3)CC2)C1c1cccc([N+](=O)[O-])c1 (stereo not drawn)	4.78 µM (active)	5.36 µM (active)	7.57 µM (active)	3.79 µM (active)	3.79 µM (active)	3.38 µM (active)	3.16 µM (active)	3.16 µM (active)	2.51 µM (active)	3.98 µM (active)
COc1c(N2C[C@@H]3CCCN[C@H]3C2)c(F)cc2c(=O)c(C(=O)O)cn(C3CC3)c12	inactive	inactive	inactive	inactive	inactive	inactive	inactive		inactive	inactive
